Counter-ions that a name gives are not always drawn.
Tested on: Danio rerio larvae (5 dpf)
Assay: excitability to 1-s acoustic pulses, difference vs DMSO (percentage points (treated minus DMSO)); higher = more of the behaviour than the DMSO vehicle control
Details: 10 µM; exposure time: 3 h pre-incubation + 3 h imaging
Protocol: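 5-dpf wild-type zebrafish larvae were imaged in 96-well plates. They were treated with 190 Tocris FDA-approved drugs at 10 µM (1 µl/ml DMSO) for 3 h before and 3 h during imaging at 28.5 °C, 48 larvae per drug. Automated image analysis gave % time moving and optomotor responses. Values are drug group mean minus DMSO vehicle mean (n=844), in percentage points, for 10 behaviours.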

Row | Structure (SMILES) | excitability to 1-s acoustic pulses
1 | OCCN(CCO)c1nc(N2CCCCC2)c2nc(N(CCO)CCO)nc(N3CCCCC3)c2n1 [Dipyridamole] | -3.05
2 | CC(C)Nc1cccnc1N1CCN(C(=O)c2cc3cc(NS(C)(=O)=O)ccc3[nH]2)CC1 [Delavirdine mesylate] | 0.884
3 | O=C(O)c1cc(/N=N/c2ccc(S(=O)(=O)Nc3ccccn3)cc2)ccc1O [Sulfasalazine] | -0.736
4 | CN1CCC[C@@H]1Cc1c[nH]c2ccc(CCS(=O)(=O)c3ccccc3)cc12 [Eletriptan hydrobromide] | 3.9
5 | O=c1[nH]c(=O)n([C@H]2C[C@H](O)[C@@H](CO)O2)cc1C(F)(F)F [Trifluorothymidine] | 2.88
6 | CCCCC(=O)N(Cc1ccc(-c2ccccc2-c2nnn[nH]2)cc1)[C@H](C(=O)O)C(C)C [Valsartan] | -1.54
7 | CCOC(=O)c1ncn2c1CN(C)C(=O)c1cc(F)ccc1-2 [Flumazenil] | 2.56
8 | Nc1nc(Cl)nc2c1ncn2[C@@H]1O[C@H](CO)[C@@H](O)[C@@H]1F [Clofarabine] | 2.22
9 | CC(C)(C)NC(=O)[C@@H]1C[C@@H]2CCCC[C@@H]2CN1C[C@@H](O)[C@H](Cc1ccccc1)NC(=O)[C@H](CC(N)=O)NC(=O)c1ccc2ccccc2n1 [Saquinavir mesylate] | 9.21
10 | CNS(=O)(=O)Cc1ccc2[nH]cc(CCN(C)C)c2c1 [Sumatriptan succinate] | -8.18
11 | CCCc1nn(C)c2c(=O)[nH]c(-c3cc(S(=O)(=O)N4CCN(C)CC4)ccc3OCC)nc12 [Sildenafil citrate] | 4.02
12 | CN1CC(=O)N2[C@H](c3ccc4c(c3)OCO4)c3[nH]c4ccccc4c3C[C@@H]2C1=O [Tadalafil] | 4.84
13 | CCc1nc(N)nc(N)c1-c1ccc(Cl)cc1 [Pyrimethamine] | 6.41
14 | COc1cc(N)c(Cl)cc1C(=O)NC1CCN(CCCOc2ccc(F)cc2)CC1OC (stereo not given) [Cisapride] | 16.4
15 | CN1CC2c3ccccc3Oc3ccc(Cl)cc3C2C1 (stereo not given) [Asenapine maleate] | 15
16 | CN(C)CCc1c[nH]c2ccc(C[C@H]3COC(=O)N3)cc12 [Zolmitriptan] | 3.25
17 | Clc1ccc(COC(Cn2ccnc2)c2ccc(Cl)cc2Cl)c(Cl)c1 (stereo not given) [Miconazole nitrate] | -0.632
18 | CC(CCc1ccc(O)cc1)NCCc1ccc(O)c(O)c1 (stereo not given) [Dobutamine hydrochloride] | 5.75
19 | COc1cc2ncnc(Nc3ccc(F)c(Cl)c3)c2cc1OCCCN1CCOCC1 [Iressa] | 18
20 | CNCc1ccc(-c2[nH]c3cc(F)cc4c3c2CCNC4=O)cc1 [Rucaparib camsylate] | 12.5

Row | Structure (SMILES) | excitability to 1-s acoustic pulses
21 | CC(C)c1ccc2oc3nc(N)c(C(=O)O)cc3c(=O)c2c1 [Amlexanox] | 6.32
22 | Cn1nnc2c(C(N)=O)ncn2c1=O [Temozolomide] | -2.39
23 | O=C(Nc1c(Cl)cncc1Cl)c1ccc(OC(F)F)c(OCC2CC2)c1 [Roflumilast] | 16.7
24 | CN(C)CCC[C@@]1(c2ccc(F)cc2)OCc2cc(C#N)ccc21 [Escitalopram oxalate] | 14.4
25 | CC(C)(C(=O)c1cccnc1)c1cccnc1 [Metyrapone] | 12.2
26 | CCOC(=O)C1=C(C)NC(C)=C(C(=O)OC)C1c1cccc(Cl)c1Cl (stereo not given) [Felodipine] | -13.3
27 | Cc1cc2c(s1)Nc1ccccc1N=C2N1CCN(C)CC1 [Olanzapine] | 3.32
28 | OC(CNCC(O)C1CCc2cc(F)ccc2O1)C1CCc2cc(F)ccc2O1 (stereo not given) [Nebivolol hydrochloride] | 15.9
29 | CN(C)CC/C=C1/c2ccccc2COc2ccc(CC(=O)O)cc21 [Olopatadine hydrochloride] | 3.92
30 | O=C(O[C@@H]1C[C@@H]2C[C@H]3C[C@H](C1)N2CC3=O)c1c[nH]c2ccccc12 [Dolasetron mesylate] | 9.61
31 | O=C1CCc2cc(OCCCCc3nnnn3C3CCCCC3)ccc2N1 [Cilostazol] | 6.57
32 | C/C(O)=C(\C#N)C(=O)Nc1ccc(C(F)(F)F)cc1 [Teriflunomide] | 10.6
33 | CC(C)n1c(/C=C/C(O)CC(O)CC(=O)O)c(-c2ccc(F)cc2)c2ccccc21 (stereo not given) [Fluvastatin sodium] | 3.77
34 | CCOC(=O)N1CCC(=C2c3ccc(Cl)cc3CCc3cccnc32)CC1 [Loratidine] | -6.95
35 | Nc1ncn([C@H]2C[C@H](O)[C@@H](CO)O2)c(=O)n1 [Decitabine] | 6.23
36 | CN(CCOc1ccc(CC2SC(=O)NC2=O)cc1)c1ccccn1 (stereo not given) [Rosiglitazone] | 15
37 | C=C1[C@H](CO)[C@@H](O)C[C@@H]1n1cnc2c(=O)[nH]c(N)nc21 [Entecavir] | -3.18
38 | C[C@H]1C[C@@H]2[C@H]([C@@H](O)C[C@@]3(C)[C@H]2CC[C@]3(O)C(=O)CO)[C@@]2(C)C=CC(=O)C=C12 [Methylprednisolone] | 0.503
39 | Cc1ccccc1C(=O)Nc1ccc(C(=O)N2CCCC(O)c3cc(Cl)ccc32)c(C)c1 (stereo not given) [Tolvaptan] | 6.31
40 | CN(CCOc1ccc(NS(C)(=O)=O)cc1)CCc1ccc(NS(C)(=O)=O)cc1 [Dofetilide] | 4.42
